Source: PubChem BioAssay
Measured potencies and affinities stand elsewhere. Results filed as inconclusive are left out. Activity calls are given as the source filed them.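 The calls were made as follows: active = signal-lowering compounds whose fitted half-maximal concentration is at or below twice the top tested dose in every run; inconclusive = runs disagree, flat 30 to 70% inhibition, or poor curve fit; inactive = the rest.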

Assay: inhibitors of CMV-promoter luciferase reporter, dose response, counter-screen for Pax8 inhibitor project, cell-based, HEK293, luminescence, dry powder (AID 743020);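 also: HEK293 cells stably expressing the CMV luciferase reporter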
Conditions: SteadyGlo luminescence, 24 h; series mostly up to 35 µM; activity change, negative = inhibition: at the top concentration

Compound | activity change, negative = inhibition
O=S(=O)(Nc1cccc(-c2cn3cccnc3n2)c1)c1ccc(Cl)cc1 | 3.37% (inactive)
C=C1C(=O)O[C@@H]2[C@H]1[C@@H](OC(=O)/C(C)=C/C)C/C(C)=C\C(=O)/C=C(\C)[C@@H]2O | 2.22% (inactive)
CN1CC(=O)N2C(c3ccc(Cl)cc3)c3[nH]c4ccccc4c3C[C@H]2C1=O (stereo not given in full) | -14.4% (inactive)
CCCCn1c(N)c(N(CCC(C)C)C(=O)COC(=O)c2ccc([N+](=O)[O-])s2)c(=O)[nH]c1=O | -3.33% (inactive)
COc1cccc(-c2cnc3c(NC=O)cc(-c4ccc(OC)cc4OC)cn23)c1 | -10.4% (inactive)
O=C(Nc1ccccc1)Nc1cc(OCC(F)(F)F)cc(OCC(F)(F)F)c1 | -14.6% (inactive)
C[C@H](NC(=O)c1ccco1)C(=O)Nc1cccc([N+](=O)[O-])c1 | -16.7% (inactive)
O=S(=O)(Nc1cc(Sc2ncn[nH]2)c(O)c2ccccc12)c1ccccc1 | -3.25% (inactive)
CCCCCc1cc(=O)oc2c(C(CCN3CCCCC3)c3ccc4c(c3)OCO4)c(OC)cc(OC)c12 (stereo not given) | 2.02% (inactive)
O=C(Cn1ncc(Cl)c(Cl)c1=O)NC(=O)NC1CCCCC1 | 2.56% (inactive)
COC(=O)[C@@]12C[C@@H](CC(=O)N3CCN(C(=O)c4ccco4)CC3)C(=O)N(Cc3ccccc3)C1=CCC(C)(C)C2 | -1.11% (inactive)
C=C1CC(COc2ccc3c(C)c(Cl)c(=O)oc3c2)(c2ccccc2)OC1=O (stereo not given) | -49.1% (inactive)
Cn1nnnc1Sc1ncnc2scc(-c3ccc(Br)cc3)c12 | 12.2% (inactive)
CC(/C=C1\SC(=O)N(CC(=O)Nc2ccc(O)cc2)C1=O)=C\c1ccccc1 | 19.7% (inactive)
COC(=O)[C@]12CCCCC=C1N(Cc1cccc3ccccc13)C(=O)[C@H](CC(=O)N1CCN(C(=O)c3ccco3)CC1)C2 | -9.22% (inactive)
COc1ccc(/C=C2\CN(Cc3ccccc3)C/C(=C\c3ccc(OC)c(O)c3)C2=O)cc1O | 6.93% (inactive)
O[C@@H]1[C@@H](O)C=C2CCN3Cc4cc5c(cc4[C@H]1C23)OCO5 (stereo not given in full) | -34.3% (inactive)
CC(C1CC1)N(Cc1ccccc1)C(=S)Nc1cccc(C(F)(F)F)c1 (stereo not given) | -12.7% (inactive)
CCOC(=O)C1=CN(Cc2cccc(-c3cccnc3)c2)S(=O)(=O)N(C)C1C (stereo not given) | -17.9% (inactive)
COC1C(CO)OC(n2c3c(Cl)cccc3c3c4c(c5c6cccc(Cl)c6[nH]c5c32)C(=O)NC4=O)C(O)C1O (stereo not given) | -24.7% (inactive)

Compound | activity change, negative = inhibition
C=C1C(=O)[C@]23C[C@H]1CC[C@H]2[C@]1(C)[C@@H](OC(C)=O)CC[C@@](C)(C(=O)O)[C@H]1C[C@@H]3O | -25.2% (inactive)
CN1C(=O)/C(=C\C(=O)c2cccs2)c2ccccc21 | -3.79% (inactive)
CCn1c2ccccc2c2cc(NC(=O)c3cc(OC)cc(OC)c3)ccc21 | -38.5% (inactive)
Cc1cccc(CS(=O)(=O)c2ncc(Cl)c(C(=O)Nc3ccc(F)cc3)n2)c1 | 104% (inactive)
COc1cccc(-c2nc(CS(=O)(=O)CC(=O)NCCCN3CC(C)CC(C)C3)c(C)o2)c1 (stereo not given) | -2.91% (inactive)
CCOC(=O)/C=C/C(=O)Nc1cc(S(=O)(=O)Nc2ccc(OC)cc2)ccc1N1CCOCC1 | 3.45% (inactive)
Cc1ccc(NC(=O)/C=C/c2ccc([N+](=O)[O-])s2)c(C)c1 | -6.38% (inactive)
CN=c1scc(-c2cccs2)n1/N=C/c1ccccc1O | 2.04% (inactive)
COc1cc2c(c(OC)c1OC)-c1ccc(OC)c(=O)cc1C(NC(C)=O)CC2 (stereo not given) | 55.1% (inactive)
C=C1C(=O)[C@@]23[C@H](O)C[C@@H]4C(C)(C)CC[C@H](O)[C@]4(C)[C@@H]2C[C@H](O)[C@@H]1[C@H]3O | 0.983% (inactive)
Cc1ccc2nc(NNC(=O)c3ccc(S(=O)(=O)N4CCc5ccccc5C4)cc3)sc2c1 | -8.42% (inactive)
COc1cccc2c1C(=O)c1c(O)c3c(c(O)c1C2=O)CC(O)(C(C)=NNC(=O)c1ccc(Cl)c(Cl)c1)CC3OC1CC(N)C(O)C(C)O1 (stereo not given) | 9.16% (inactive)
CC[C@]1(O)C[C@@H]2CN(CCc3c([nH]c4ccccc34)[C@@](C(=O)OC)(c3cc4c(cc3OC)N(C)[C@H]3[C@@](O)(C(=O)OC)[C@H](OC(C)=O)[C@]5(CC)C=CCN6CC[C@]43[C@@H]65)C2)C1 | 7.44% (inactive)
COc1cccc2c1C(=O)c1c(O)c3c(c(O)c1C2=O)C[C@](O)(C(C)=O)C[C@H]3O[C@@H]1C[C@@H](N)[C@@H](O)[C@@H](C)O1 | 7.02% (inactive)
O=C1[C@@H]2Cc3c([nH]c4ccccc34)C(c3cccc(Br)c3)N2C(=O)CN1C1CCN(Cc2ccccc2)CC1 (stereo not given in full) | -16.2% (inactive)
CC(C)C(=O)N1CCN(c2ccc(NC(=O)c3ccc([N+](=O)[O-])o3)cc2Cl)CC1 | -27.5% (inactive)
COc1ccc(CC2C(=O)NC(C)C(=O)N(C)C3Cc4ccc(cc4)Oc4cc(ccc4O)CC(C(=O)NC(C)C(=O)NC(C)C(=O)N2C)N(C)C3=O)cc1 (stereo not given) | -18.2% (inactive)
CCCCCc1c(-c2ccccc2OC)ncn1CCc1ccccc1OC | 6.58% (inactive)
N#Cc1ccc(-c2ccc([C@@H]3[C@@H]4CN(S(=O)(=O)c5ccc(-c6ccccc6)cc5)C[C@H]3N4)cc2)cc1 | 5.53% (inactive)
S=C1SCN(Cc2cccnc2)CN1Cc1cccnc1 | -9.56% (inactive)
